Results as given in PMC7826789 (International Journal of Molecular Sciences, 2021).

Key:
Conditions in all cases: Compound Concentration (nM):1000
[1] = test system: T1, JNK1
T1 construct: gene MAPK8

[2] = test system: T2, JNK2
T2 construct: gene MAPK9

[3] = test system: T3, JNK3
T3 construct: gene MAPK10

[4] = test system: KIT(A829P)
[5] = test system: KIT(D816H)
[6] = test system: KIT(D816V)
[7] = test system: KIT(L576P)
[8] = test system: KIT(V559D)
[9] = test system: KIT(V559D,T670I)
[10] = test system: KIT(V559D,V654A)
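Note: KINOMEscan scanMAX binding as percent activity remaining versus control; lower means stronger binding.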

| Compound | Percent Control [1] | Percent Control [2] | Percent Control [3] | Percent Control [4] | Percent Control [5] | Percent Control [6] | Percent Control [7] | Percent Control [8] | Percent Control [9] | Percent Control [10] |
| --- | --- | --- | --- | --- | --- | --- | --- | --- | --- | --- |
| COc1cccc(-n2ncc3c(N/N=C/c4ccncc4)ncnc32)c1 [GW784752X] | 99% | 83% | 96% | 100% | 46% | 100% | 84% | 89% | 38% | 100% |
| C[C@@H](Oc1cc(-n2cnc3ccc(OC4CCN(C)CC4)cc32)sc1C(N)=O)c1ccccc1Cl [GSK579289A] | 82% | 98% | 96% | 49% | 1.7% | 48% | 31% | 30% | 41% | 95% |
| NS(=O)(=O)c1ccc(N/N=C2\C(=O)Nc3ccc(Cl)cc32)cc1 [GW280670X] | 84% | 100% | 100% | 100% | 100% | 100% | 67% | 81% | 100% | 58% |
| CCS(=O)(=O)c1ccc(OC)c(Nc2ncc(-c3cccc(OC)c3)o2)c1 [GW580509X] | 76% | 89% | 95% | 83% | 52% | 42% | 0% | 2.3% | 66% | 79% |
| COc1cc(/C=N/Nc2ncnc3[nH]ncc23)ccc1O [GW578748X] | 40% | 49% | 37% | 36% | 26% | 22% | 51% | 44% | 100% | 52% |
| COc1ccc(COc2ccc(Cc3cnc(N)nc3N)cc2OC)cc1 [GW632580X] | 85% | 93% | 94% | 100% | 68% | 96% | 93% | 96% | 100% | 100% |
| NS(=O)(=O)c1ccc(N/N=C2\C(=O)Nc3ccc(-c4cnco4)cc32)cc1 [GW276655] | 87% | 83% | 83% | 79% | 69% | 100% | 55% | 58% | 100% | 100% |
| Cl.O=C(Nc1ccc(Oc2ccc3[nH]c(NC(=O)c4ccccc4)nc3c2)cc1)Nc1cc(C(F)(F)F)ccc1F [GW709042A] | 85% | 99% | 100% | 20% | 84% | 79% | 2.9% | 0.8% | 4.9% | 20% |
| O=C(Nc1n[nH]c2nc(-c3ccc(O)cc3)c(Br)cc12)C1CC1 [SB-725317] | 35% | 85% | 80% | 100% | 100% | 94% | 56% | 71% | 100% | 96% |
| COc1cc2ncn(-c3cc(O[C@H](C)c4ccccc4Cl)c(C(N)=O)s3)c2cc1OC [GSK237701A] | 88% | 79% | 81% | 11% | 14% | 14% | 34% | 33% | 12% | 81% |
| Nc1ncnc2occ(-c3ccc(NC(=O)Nc4cc(C(F)(F)F)ccc4F)cc3)c12 [GW770249X] | 99% | 9.2% | 100% | 7.5% | 32% | 14% | 0% | 0% | 0.5% | 7.5% |
| COc1cc2ncnc(Nc3ccc4c(cnn4Cc4ccccc4)c3)c2cc1OC.Cl [GW282449A] | 100% | 100% | 100% | 100% | 100% | 100% | 100% | 98% | 100% | 93% |
| C/C(Nc1ccc(S(N)(=O)=O)cc1)=C1/C(=O)Nc2ccccc21 [GW335962X] | 32% | 31% | 30% | 76% | 73% | 92% | 90% | 100% | 80% | 87% |
| COc1cc(N2CCN(C(C)C)CC2)ccc1Nc1nc(Nc2ccc(F)cc2C(=O)NC[C@@H](O)CO)c2cc[nH]c2n1 [GSK1392956A] | 0% | 0.1% | 0.1% | 88% | 57% | 100% | 100% | 100% | 96% | 98% |
| COc1ccc2cc(-c3c(-c4ccncc4)nc(-c4ccc(S(C)(=O)=O)cc4C)n3C)ccc2c1 [SB-633825] | 73% | 24% | 20% | 52% | 46% | 74% | 77% | 65% | 88% | 89% |
| Cl.O=C(Nc1ccc(Oc2ccc3[nH]c(NC(=O)c4ccco4)nc3c2)cc1)Nc1cc(C(F)(F)F)ccc1F [GW683134A] | 85% | 86% | 100% | 15% | 96% | 48% | 0% | 0% | 2.3% | 10% |
| NS(=O)(=O)c1ccc(N/N=C2\C(=O)Nc3ccc(C(=O)NCc4ccncc4)cc32)cc1 [GW300657X] | 55% | 40% | 38% | 47% | 14% | 61% | 83% | 87% | 89% | 100% |
| Cl.c1ccc(Cc2nc3ccc(Nc4ncnc5ccccc45)cc3[nH]2)cc1 [GR269666A] | 91% | 100% | 100% | 100% | 100% | 100% | 100% | 91% | 100% | 85% |
| Cc1cc(O)cc(C)c1/C=C/c1cncc(C(N)=O)c1 [GW435821X] | 84% | 100% | 100% | 92% | 65% | 90% | 4.4% | 1% | 100% | 95% |
| COc1cccc(-c2c[nH]c3c(N/N=C/c4ccncc4)ncnc23)c1 [GW814408X] | 99% | 97% | 90% | 27% | 12% | 9.8% | 2.1% | 1.7% | 12% | 33% |
